Results taken from ChEMBL document CHEMBL4888484, “Replenishing the malaria drug discovery pipeline: Screening and hit evaluation of the MMV Hit Generation Library 1 (HGL1) against asexual blood stage Plasmodium falciparum ,using a nano luciferase reporter read-out” (2022).
Hit rate of the full screen: of about 150,000 compounds, about 540 (0.36%) showed an effect of 50% or more. This excerpt belongs to a sample that is enriched for strong results.

The compounds below were run on Plasmodium falciparum (assay: Primary screen in NF54 nanoGlo assay, in single point, at 2uM, 72h; a lower Z score goes with more inhibition). Conditions: timepoint 72 hour.
Type: functional, Erythrocyte

Compound	% Inhibition [%]	Z score
Cc1ncsc1Cn1ccn2nc(C(F)(F)F)cc2c1=O	15	-1.93
C[N+]12CCCCC1C(OC(=O)C1(c3ccccc3)CCCC1)CCC2 (stereo unspecified)	63	-6.6
O=C(Nc1cc(F)cc(F)c1)N1CC[C@H](Cc2ccncc2)C1	-5	0.93
Cc1cc(S(=O)(=O)N(C)CCC(=O)O)sc1C	-30	2.75
CCc1cccc(NC(=O)N2CCN(C3=CC4=NC[C@H](C)N4C=N3)CC2)c1	58	-5.02
Cc1ccc(C(F)(F)C(=O)NCCC(=O)NS(C)(=O)=O)cc1	57	-7.27
O=C(CCC(=O)c1ccc2c(c1)OCCCO2)NCc1ccccc1	-7	1.26
CC1CC(C(=O)N[C@@H](C)c2cnccn2)CC(C)(C)C1 (stereo partly specified)	8	-0.99
CCc1ccc(CN2CCC[C@H](c3ncc[nH]3)C2)nc1	65	-9.74
Cc1cc[n+]2c(-c3ccccc3)cc(-c3ccccc3)nc2c1	60	-11.27
Cc1cnc(NC(=O)c2nc(C)oc2-c2ccccc2)[nH]1	-10	1.11
COc1cc2c(N3CCC([C@H](O)C(=O)NC4CC4)CC3)ccnc2cc1F	-6	0.61
Cc1cnc(C(=O)NC2CCCCCCC2)cn1	18	-2.33
Cc1ccccc1-n1c(=O)c2sccc2n(CC(=O)Nc2ccc(N(C)C)cc2)c1=O	2	-0.2
O=C(Cn1nnc2ccccc21)N(Cc1nc(-c2ccccc2)cs1)C1(C(=O)Nc2ccc3c(c2)OCO3)CCCC1	-7	0.77
CNC(=O)c1ccc(NC2CC3CC3C2)nn1 (stereo unspecified)	6	-0.99
Cc1onc(-c2ccccc2Cl)c1C(=O)NCC1(c2ccc(F)cc2)CCOCC1	-13	2.28
CCc1nc(C)c(C(=O)N(C)Cc2csc(-c3ccccc3)n2)s1	-4	0.61
Cc1nc2cc(NC(=O)c3ccccn3)ccc2o1	11	-1.99
CNC(=O)[C@H]1CCN(c2ncc(F)c(OC)n2)C1	-10	1.93
CCS(=O)(=O)C1CCN(Cc2cn(-c3ccc(F)c(Cl)c3)nn2)CC1	8	-0.85
CC[C@H](C)NC(=O)COc1ccc(Cl)cc1C(N)=O	-8	0.84
Cn1cnc2c1CCN(C[C@H](O)c1ccccc1Cl)C2	0	0.04
C[C@@H](C(=O)Nc1c(F)cccc1F)N1CCC(NS(=O)(=O)c2cccs2)CC1	-7	0.81
COC1CCCC(CC(=O)NC2CC(=O)N(C)C2)C1 (stereo unspecified)	2	-0.4
Cc1[nH]c(CN2CCC[C@H](c3ncc[nH]3)C2)cc1C#N	-1	0.23
OC[C@H]1CCN(c2ccnc3cc(Cl)ccc23)C[C@@H]1O	-1	0.17

Compound	% Inhibition [%]	Z score
CCCN(C(=O)Nc1cc(Cl)ccc1OC)c1nc(-c2ccc(C3CCCCC3)cc2)cs1	-14	2.04
CN(Cc1ccc(-c2ccccc2)cc1)c1cc([C@H]2C[C@@H](N)C2)nc(N)n1	64	-8.85
Cn1cc([C@@H]2CCCN2Cc2nccn2Cc2ccccc2)cn1	-5	0.74
Cc1nsc2ncc(C(=O)N3CCCCC3)c(N3CCC(C(=O)Nc4cc(F)ccc4F)CC3)c12	5	-0.78
Cn1cc(Br)c2nc[nH]c(=O)c21	-14	1.39
Cc1cc(C(=O)Nc2nc(C)cs2)on1	-13	2.13
Clc1cnn(CCN2CCc3onc(-c4cccc5ccccc45)c3C2)c1	-5	0.7
O=C(NCC1CCOCC1)c1ccc(-c2ccc(C(F)(F)F)cn2)cc1	1	-0.21
Cc1cccc(C)c1OCC(=O)Nc1ccc(-c2nc3cc4ccccc4cc3[nH]2)cc1	49	-5.57
COc1cccc(-c2nc(C)c(C(=O)Nc3nc(C(C)C)n[nH]3)s2)c1	68	-7.28
Cc1cc(N2CCC[C@H](CNC(=O)CN3CCOCC3)C2)nc2cc(F)ccc12	-15	1.9
CC(NC(CC1CCC1)c1ccccc1)c1cn(C)nn1 (stereo unspecified)	6	-0.82
CCc1ccc(-c2cc3n(n2)C[C@@](C)(C(=O)NC2CCCCCC2)N(c2ccc(F)cc2)C3=O)cc1	0	0.02
Cc1ccc(-n2nnnc2C2(NC(C)C)CCCC2)cc1	-3	0.43
Cc1cc(NCc2csc(N(C)C)n2)nc(Nc2cccc(O)c2)n1	-3	0.61
Cc1ccc(S(=O)(=O)c2c(NS(=O)(=O)c3ccc(Cl)cc3)n(-c3cc(C)cc(C)c3)c3nc4ccccc4nc23)cc1	-6	0.5
COc1ccc(CCc2nc(NC(=O)C(C)C)n[nH]2)cc1OC	13	-1.63
Cc1ccn2c(C(=O)NCc3cc(F)ccc3C)nnc2n1	-17	3.23
COCCN1CC[C@H](c2ncnn2C2CCCCC2)C1	-7	1.3
COc1ccc2c(O)cc(-c3ccccc3)nc2c1	37	-0.12
CN1CCN(S(=O)(=O)N2CCN(Cc3cccn3C)CC2)CC1	7	-0.7
CCc1noc(C2(n3cccn3)CC2)n1	-8	0.8
Cc1cccc(NC(=O)[C@H]2CCN(c3cn[nH]c(=O)c3)C2)c1	52	-0.4
CC(C)(C)c1cc(CN2CCC3(CC2)[C@H](O)C[C@@H]3O)n[nH]1	-1	0.15
Cc1cc(C(=O)N2CCC[C@H](C(=O)c3ccc4c5c(cccc35)CC4)C2)nc(N)n1	-4	0.45
CC(=O)Nc1ccnc(Cc2ccccc2)n1	-8	1.29
